In PubChem BioAssay (EPA / NIEHS) one finds outcome and AC50 data, which are given here for seven molecules.

Some compounds were tested as several samples or in several runs, with calls that do not always agree. Calls of active or inactive are those of the source. The calls were made as follows: active = hit-call score of the fitted dose curve at least 0.9, where 1 is the maximum; inactive = score below 0.9.

By AC50 is commonly meant the concentration at which the activity in the assay is half-maximal.

Read-out in test [1]: Human Leukocyte Antigen - DR isotype (HLADR), HLA-DRA (gene 3122)
Briefly: BSK_BE3C_HLADR: BioMAP Diversity Plus: BE3C Assay for Human Leukocyte Antigen - DR isotype (HLADR) Biomarker Activity (AID 2283032). As to conditions: primary human bronchial epithelial cells; actives raise or lower the signal. The method in brief:
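Cell-surface HLA-DR ELISA readout at 24 h after dosing in the BE3C primary human lung bronchial epithelial system; gain or loss of signal against DMSO, with parallel sulforhodamine B staining of total protein for overt cytotoxicity.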

Read-out in test [2]: Vascular cell adhesion molecule 1 (VCAM1), VCAM1 (gene 7412)
In words: BSK_4H_VCAM1: BioMAP Diversity Plus: 4H Assay for Vascular cell adhesion molecule 1 (VCAM1) Biomarker Activity (AID 2283033).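 As to outcome: cell-surface VCAM-1 protein measured by ELISA.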 As to conditions: primary human endothelial cells (HUVEC); actives raise or lower the signal. In short, it runs like this: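 VCAM-1 ELISA read 24 h after chemical dosing of HUVEC in the BioMAP 4H system, with gain or loss of signal fitted relative to DMSO. Parallel SRB staining (560 nm) checked overt cytotoxicity.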

Read-out in test [3]: Interferon-gamma inducible Protein 10 (IP10), CXCL10 (gene 3627)
Briefly: BSK_BE3C_IP10: BioMAP Diversity Plus: BE3C Assay for Interferon-gamma inducible Protein 10 (IP10) Biomarker Activity (AID 2283034). Conditions: primary human bronchial epithelial cells; actives raise or lower the signal. The method in brief:
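IP-10 quantified by ELISA in human primary bronchial epithelial cell cultures at 24 hours post-dosing. Gain or loss of signal fitted relative to DMSO; parallel SRB staining assessed overt cytotoxicity.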

Read-out in test [4]: Monokine induced gamma interferon (MIG), CXCL9 (gene 4283)
In words: BSK_BE3C_MIG: BioMAP Diversity Plus: BE3C Assay for Monokine induced gamma interferon (MIG) Biomarker Activity (AID 2283035). As to conditions: primary human bronchial epithelial cells; actives raise or lower the signal. In short, it runs like this: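 hu bronchial epithelial 1° cells, 24 h cpd; MIG by ELISA; bidirectional fit, DMSO = baseline.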

Read-out in test [5]: Transforming growth factor beta 1 (TGFb1), TGFB1 (gene 7040)
Briefly: BSK_BE3C_TGFb1: BioMAP Diversity Plus: BE3C Assay for Transforming growth factor beta 1 (TGFb1) Biomarker Activity (AID 2283036;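 as to outcome: TGF-b1 protein level measured by ELISA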). Conditions: primary human bronchial epithelial cells; actives raise or lower the signal. In short, it runs like this: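 ELISA readout of TGF-b1 from human lung bronchial epithelial primary cells, taken 24 h post-treatment. Gain or loss of signal fitted relative to DMSO baseline, with parallel SRB staining for overt cytotoxicity.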

Read-out in test [6]: Plasminogen activator inhibitor-1 (PAI1), SERPINE1 (gene 5054)
In words: BSK_BE3C_PAI1: BioMAP Diversity Plus: BE3C Assay for Plasminogen activator inhibitor-1 (PAI1) Biomarker Activity (AID 2283037). Conditions: primary human bronchial epithelial cells; actives raise or lower the signal. In short, it runs like this:
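PAI-1 was measured by ELISA in human primary bronchial epithelial cultures 24 h after chemical dosing, with cytotoxicity checked by SRB total-protein staining in parallel cultures. Activity was fitted in both directions relative to DMSO.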

Read-out in test [7]: Urokinase-type plasminogen activator receptor (uPAR), PLAUR (gene 5329)
Briefly: BSK_BE3C_uPAR: BioMAP Diversity Plus: BE3C Assay for Urokinase-type plasminogen activator receptor (uPAR) Biomarker Activity (AID 2283039).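 As to outcome: cells exposed to compound for one day before measurement.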 Conditions: primary human bronchial epithelial cells; actives raise or lower the signal. The method in brief: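 uPAR levels were measured by ELISA after 24 h compound treatment of primary human bronchial epithelial cells, fitted in both directions relative to DMSO. Parallel SRB staining served as the cytotoxicity read-out.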

Read-out in test [8]: Interleukin-6 (IL6), IL6 (gene 3569)
Briefly: BSK_CASM3C_IL6: BioMAP Diversity Plus: CASM3C Assay for Interleukin-6 (IL6) Biomarker Activity for (AID 2283040). As to conditions: primary human coronary artery smooth muscle cells; actives raise or lower the signal.

Read-out in test [9]: Tissue plasminogen activator (tPA), PLAT (gene 5327)
In words: BSK_BE3C_tPA: BioMAP Diversity Plus: BE3C Assay for Tissue plasminogen activator (tPA) Biomarker Activity (AID 2283041).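 As to outcome: tPA level quantified by ELISA one day after compound addition.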 As to conditions: primary human bronchial epithelial cells; actives raise or lower the signal. The method in brief:
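tPA measured by ELISA 24 h after dosing human primary bronchial epithelial cells (BE3C system). Changes in either direction were fitted against DMSO. Parallel cultures were stained with SRB to flag overt cytotoxicity.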

Read-out in test [10]: Interleukin-8 (IL8), CXCL8 (gene 3576)
In words: BSK_CASM3C_IL8: BioMAP Diversity Plus: CASM3C Assay for Interleukin-8 (IL8) Biomarker Activity (AID 2283042).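 Also: IL-8 protein level quantified by ELISA.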 Conditions: primary human coronary artery smooth muscle cells; actives raise or lower the signal.

Read-out in test [11]: Human Leukocyte Antigen - DR isotype (HLADR), HLA-DRA (gene 3122)
Briefly: BSK_CASM3C_HLADR: BioMAP Diversity Plus: CASM3C Assay for Human Leukocyte Antigen - DR isotype (HLADR) Biomarker Activity (AID 2283043).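 Also: cell-surface HLA-DR protein level quantified by ELISA.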 Conditions: primary human coronary artery smooth muscle cells; actives raise or lower the signal.

Read-out in test [12]: Macrophage colony-stimulating factor (MCSF), CSF1 (gene 1435)
In words: BSK_CASM3C_MCSF: BioMAP Diversity Plus: CASM3C Assay for Macrophage colony-stimulating factor (MCSF) Biomarker Activity (AID 2283044).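 Also: M-CSF protein amount quantified by ELISA after 24 h exposure.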 As to conditions: primary human coronary artery smooth muscle cells; actives raise or lower the signal.

Read-out in test [13]: Low-density lipoprotein receptor (LDLR), LDLR (gene 3949)
Briefly: BSK_CASM3C_LDLR: BioMAP Diversity Plus: CASM3C Assay for Low-density lipoprotein receptor (LDLR) Biomarker Activity (AID 2283045).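 Also: LDLR protein level on the cell surface quantified by ELISA.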 Conditions: primary human coronary artery smooth muscle cells; actives raise or lower the signal.

Read-out in test [14]: Monocyte Chemoattractant Protein-1 (MCP1), CCL2 (gene 6347)
In words: BSK_CASM3C_MCP1: BioMAP Diversity Plus: CASM3C Assay for Monocyte Chemoattractant Protein-1 (MCP1) Biomarker Activity (AID 2283046).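 Also: MCP-1 level quantified by ELISA 24 h after dosing.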 As to conditions: primary human coronary artery smooth muscle cells; actives raise or lower the signal.

Test [15] in a line: BSK_CASM3C_Proliferation: Cell Proliferation Assessment in the BioMAP Diversity Plus: CASM3C Assay (AID 2283047).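 Also: sulforhodamine B total protein stain as relative cell number at 560 nm; sub-confluent cells exposed 48 h before staining; fitted both ways against DMSO so gain or loss of cell number.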 As to conditions: primary human coronary artery smooth muscle cells.
Read-out in test [16]: Monokine induced gamma interferon (MIG), CXCL9 (gene 4283)
In words: BSK_CASM3C_MIG: BioMAP Diversity Plus: CASM3C Assay for Monokine induced gamma interferon (MIG) Biomarker Activity (AID 2283048). Conditions: primary human coronary artery smooth muscle cells; actives raise or lower the signal.

Read-out in test [17]: serum amyloid A (SAA), SAA1 (gene 6288)
In words: BSK_CASM3C_SAA: BioMAP Diversity Plus: CASM3C Assay for serum amyloid A (SAA) Biomarker Activity (AID 2283049).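 Also: SAA protein level quantified by ELISA.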 As to conditions: primary human coronary artery smooth muscle cells; actives raise or lower the signal.

Test [18] in a line: BSK_CASM3C_SRB: Viability Assessment in the BioMAP Diversity Plus: CASM3C Assay (AID 2283050). Conditions: primary human coronary artery smooth muscle cells.
Read-out in test [19]: Thrombomodulin, THBD (gene 7056)
Briefly: BSK_CASM3C_Thrombomodulin: BioMAP Diversity Plus: CASM3C Assay for Thrombomodulin Biomarker Activity (AID 2283051).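 Also: thrombomodulin protein level measured by ELISA 24 h after dosing.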 As to conditions: primary human coronary artery smooth muscle cells; actives raise or lower the signal.

Read-out in test [20]: urokinase plasminogen activator (uPA), PLAU (gene 5328)
In words: BSK_BE3C_uPA: BioMAP Diversity Plus: BE3C Assay for urokinase plasminogen activator (uPA) Biomarker Activity (AID 2283038).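 Also: uPA protein level quantified by ELISA in cell cultures; uPA read one day after compound addition.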 Conditions: primary human bronchial epithelial cells; actives raise or lower the signal. In short, it runs like this: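 Human primary bronchial epithelial cells were exposed to chemical for 24 h, then uPA levels were measured by ELISA. Responses were fitted bidirectionally against DMSO as negative control and baseline. Parallel SRB staining of total protein gauged overt cytotoxicity.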

Consider `CCCCCCCCCCCCCCO`, for which the outcome in [1], in [3], in test [4], in test [5], in [6] and in test [7] was inactive. In addition, the result in test [8], in test [9], in test [10] and in [11] was inactive. Moreover, the half-maximal activity concentration (AC50) in test [2] is 34.2 µM (active); in test [12] it was 31.3 µM (active); in test [13], 32.3 µM (active); in test [14], 32.4 µM (active); in test [15], 38 µM (active); in [16] it was 29.5 µM (active). Besides, the AC50 was 31 µM (active) in [17], 30.2 µM (active) in [18] and 31.5 µM (active) in [19].
Turning to `OCCC(F)(F)C(F)(F)C(F)(F)C(F)(F)F`, the outcome in [1], in test [2], in [3], in [4], in test [6] and in [7] was inactive. The result in [8], in test [9], in test [10], in test [11], in test [12] and in test [13] was inactive. For the same molecule, the outcome in test [14], in test [15], in [16], in test [17], in test [18] and in test [19] was inactive.
On to `CC(C)C(=O)Nc1ccc([N+](=O)[O-])c(C(F)(F)F)c1`, for which the outcome in test [1], in test [2], in test [3], in test [4], in test [5] and in test [6] was inactive. Further, the outcome in [7], in test [8], in test [9], in test [10], in test [11] and in [12] was inactive. The outcome in test [14], in [15], in [16], in test [17], in [18] and in [19] was inactive. The half-maximal activity concentration (AC50) in test [13] was 4.78 µM (active).
On to `NC(=O)N1c2ccccc2C=Cc2ccccc21`, for which the outcome in [1], in [2], in test [4], in test [5], in test [6] and in test [7] was inactive. The outcome in test [8], in test [9], in [10], in test [11], in test [12] and in test [13] was inactive. Besides, the outcome in [14], in test [15], in test [16], in test [17], in test [18] and in test [19] was inactive.
Regarding `O=C(Cl)C(F)(F)C(F)(F)C(F)(F)C(=O)Cl`, the outcome in test [1], in test [2], in [3], in test [4], in [6] and in test [20] was inactive. In addition, the result in test [7], in test [8], in [9], in test [10], in test [11] and in [12] was inactive. Moreover, the result in test [13], in test [14], in test [15], in [16], in test [17] and in test [18] was inactive. The result in test [19] was inactive. In addition, the AC50 in [6] is 12.2 µM (active).
For `CCCCCCCCCCCCCCCCOS(=O)(=O)O`, the AC50 is 15.1 µM (active) in test [1]; 10.5 µM (active) in test [3]; 16 µM (active) in [5]; 15.1 µM (active) in [6]; 16.1 µM (active) in test [7]; 14.9 µM (active) in [9]. Moreover, the result in [2], in [4], in [8], in [10], in [11] and in test [12] was inactive. Moreover, the outcome in test [13], in test [14], in [15], in [16], in [17] and in [18] was inactive. Moreover, the result in test [19] was inactive.
In the case of `O=S(=O)(O)CCC(F)(F)C(F)(F)C(F)(F)C(F)(F)C(F)(F)C(F)(F)F`, the result in test [1], in test [2], in [3], in test [4], in test [6] and in test [20] was inactive. The result in test [7], in test [8], in test [9], in test [10], in [11] and in [12] was inactive. Besides, the result in test [13], in [14], in test [15], in [16], in [17] and in [18] was inactive. For the same molecule, the outcome in test [19] was inactive.
